Experimental data published in PubChem BioAssay (EPA / NIEHS).
Some structures have more than one record in an assay (separate samples or runs), and their calls can disagree. Activity calls are given as the source filed them. How the source made its calls: active means hit-call score of the fitted dose curve at least 0.9, where 1 is the maximum; inactive means score below 0.9.

Test: IUF_NPC3_neuronal_differentiation_120hr: Leibniz Research Institute for Environmental Medicine (IUF) 120-hour Neuronal Differentiation Assay (NPC3) (AID 2284301)
Procedure: IUF_NPC2-5 is a cell-based, multiplexed assay that uses hNPC, a human primary neural progenitor cells, with measurements taken at 72 or 120 hours after chemical dosing in a 96-well plate. Human neural progenitor cells (hNPC) are generated from human fetal brain cortex at gestational week (GW) 16-19. In the neural progenitor cell migration and differentiation assay (NPC2-5), hNPCs grown as spheres are plated on an extracellular matrix and migrate and differentiate out of the sphere core. The processes radial glia migration, neuronal and oligodendrocyte migration as well as neuronal differentiation, neuronal morphology and oligodendrocyte differentiation are studied using automated phase contrast imaging and automated fluorescence imaging in combination with high content image analysis. In parallel, the cell viability is assessed using an alamar blue viability assay and the cytotoxicity using a lactate dehydrogenase dependent membrane integrity assay.IUF_NPC3_neuronal_differentiation_120hr is one of 12 assay components measured from the IUF_NPC2-5 assay. Neuronal differentiation is determined as the number of all TUBB3 positive cells in percent of the number of Hoechst-positive nuclei in the total neurosphere migration area (see IUF_NPC2a_ glia_migration_120hr) after 120 hr of migration/differentiation. Neurons are automatically identified using a convolutional neural network (CNN) that was trained using manually annotated images of differentiated neurons. Data from the IUF_NPC3_neuronal_differentiation_120hr component was analyzed at the endpoint IUF_NPC3_neuronal_differentiation_120hr in the positive analysis fitting direction relative to DMSO as the negative control and baseline of activity. Using a type of differentiation reporter, gain or loss-of-signal activity can be used to understand developmental effects.
Culture protocol: After the cell expansion period the cells are cultured for up to four weeks in which they are passaged every week as described in 3.6. Between one to three days after passaging spheres at a size of 0.3 mm are picked for the test method. For the assessment of neural progenitor cell migration and differentiation, the spheres are plated on poly-D-lysine/laminin coated 96-well flat bottom plates in differentiation medium (N2) to initiate migration and differentiation. Thereby one 0.3 mm big sphere is plated in the middle of a well. The differentiation medium consists of DMEM and Ham's F12 at a ratio of 3 to 1 supplemented with 1% N2 and 1% penicillin and streptomycin. Within 5 days NPCs radially migrate out of the sphere core and differentiate into radial glia cells (nestin positive), neurons (TUBB3 positive), oligodendrocytes (O4 positive) and astrocytes (GFAP positive). Cultivation during the test method is performed at 37C and 5% CO2 at a ph of 7.2-7.6.Exposure: 0.3 mm big hNPC are plated in the already prepared test conditions. Exposure starts at day 0 of differentiation and is continued over five days of differentiation until the experiment is terminated. Cells are fed with fresh medium at day 3 of differentiation. Therefore, half of the test condition solution (e.g. solvent control or compound dilution) is replaced by freshly prepared test condition solution.Test Method: Migration distance and cytotoxicity is determined after 72 hours based on brightfield images of each well. The assay is terminated by the assessment of cell viability and cytotoxicity as well as cell fixation after 120 h. Immunocytochemistry is performed for Hoechst positive nuclei, TUBB3 positive neurons and O4 positive oligodendrocytes. On the ICC images, migration after 120 hours, neuronal and oligodendrocyte number, neuronal morphology and neuron/oligodendrocyte specific migration is assessed. immunocytochemical staining (ICC) generates an image for each sphere. The plates are scanned using an automated high content imaging device and all nuclei and their positions are determined automatically based on their intensity and size. […]

Row | SMILES | outcome | AC50
1 | CC1(C)C(C=C(Cl)Cl)C1C(=O)OC(C#N)c1ccc(F)c(Oc2ccccc2)c1 (configuration not stated) | inactive | 
2 | CC1(c2ccc(Oc3ccccc3)cc2)OC(=O)N(Nc2ccccc2)C1=O (configuration not stated) | inactive | 
3 | CCC(C)(C)C(=O)OC1=C(c2ccc(Cl)cc2Cl)C(=O)OC12CCCCC2 | inactive | 
4 | O=[N+]([O-])/N=C1\NCCN1Cc1ccc(Cl)nc1 | inactive | 
5 | O=S(=O)(O)C(F)(F)C(F)(F)C(F)(F)C(F)(F)C(F)(F)C(F)(F)C(F)(F)C(F)(F)F | inactive | 2090 nM (active)
6 | O=C(O)COc1ccc(Cl)cc1Cl | inactive | 
7 | O=C(O)C(F)(F)C(F)(F)C(F)(F)C(F)(F)C(F)(F)C(F)(F)C(F)(F)F | inactive | 
8 | CNC(=O)CSP(=S)(OC)OC | inactive | 
9 | CC(C)N(C(=O)COc1nnc(C(F)(F)F)s1)c1ccc(F)cc1 | inactive | 
10 | O=S1OCC2C(CO1)C1(Cl)C(Cl)=C(Cl)C2(Cl)C1(Cl)Cl (configuration not stated) | inactive | 
11 | COP(=S)(OC)Oc1ccc([N+](=O)[O-])cc1 | inactive | 
